Reference: PubChem BioAssay AID1942 (Johns Hopkins Ion Channel Center, 2009)
The whole screen tested about 2,400 compounds, of which about 580 (24%) were called active. The list is a sample of the results. Unmarked numbers belong to inactive results.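 Rule for the calls: active = activity change at or above the mean plus 3 SD of buffer wells without dofetilide, per plate; inactive = the rest.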

The compounds below were run against Potassium voltage-gated channel subfamily KQT member 2 (Rattus norvegicus) (UniProt O88943) (assay: KCNQ2 potentiation in CHO cells – cell-based, FluxOR thallium flux, counter-screen for hERG block protector project, confirmation (AID 1942;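 note: normalized value minus buffer-control mean plus three SD of buffer wells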)). Settings: FluxOR thallium flux fluorescence, at 10 µM, active compounds read high.
Potassium voltage-gated channel subfamily KQT member 2 (Rattus norvegicus), sequence (O88943 whole entry, looked up): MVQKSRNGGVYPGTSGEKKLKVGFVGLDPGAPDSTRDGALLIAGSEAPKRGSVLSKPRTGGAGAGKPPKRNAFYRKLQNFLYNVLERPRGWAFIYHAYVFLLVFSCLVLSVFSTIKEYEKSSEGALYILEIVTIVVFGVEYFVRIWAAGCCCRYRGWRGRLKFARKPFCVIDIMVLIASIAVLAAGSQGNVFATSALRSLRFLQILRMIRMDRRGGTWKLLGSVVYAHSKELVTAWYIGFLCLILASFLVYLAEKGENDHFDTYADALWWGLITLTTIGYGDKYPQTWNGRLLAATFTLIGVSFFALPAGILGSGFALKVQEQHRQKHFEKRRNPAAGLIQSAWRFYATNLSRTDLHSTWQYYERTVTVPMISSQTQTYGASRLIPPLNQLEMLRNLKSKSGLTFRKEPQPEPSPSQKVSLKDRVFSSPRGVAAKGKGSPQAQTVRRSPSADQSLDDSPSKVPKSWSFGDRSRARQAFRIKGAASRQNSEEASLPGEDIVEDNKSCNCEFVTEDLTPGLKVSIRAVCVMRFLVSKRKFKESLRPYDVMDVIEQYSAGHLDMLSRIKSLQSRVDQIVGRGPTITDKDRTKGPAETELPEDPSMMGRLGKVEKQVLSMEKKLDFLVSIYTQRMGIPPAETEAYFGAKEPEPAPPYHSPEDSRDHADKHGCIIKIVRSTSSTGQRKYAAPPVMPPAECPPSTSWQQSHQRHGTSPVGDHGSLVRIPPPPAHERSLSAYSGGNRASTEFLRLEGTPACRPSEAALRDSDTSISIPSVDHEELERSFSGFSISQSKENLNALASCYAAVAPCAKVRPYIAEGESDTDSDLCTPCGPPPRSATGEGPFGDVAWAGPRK

First: CCC(C)c1ccccc1NC(=O)C(C)NCCN(C)C (stereo unspecified)
Second: Cc1cc(C(=O)Nc2cccc3ccccc23)c(C)o1
The activity change, less the hit threshold of the first is higher: -17.2% for the first, -28.1% for the second.

Going from COc1ccc(C)cc1S(=O)(=O)NC1CCCCC1 to Cc1ccc(C(=O)NC2CCC(C)CC2)o1 (stereo unspecified), the activity change, less the hit threshold falls from -6.4% to -20.7%.

First: CCOC(=O)c1cc2c(nc1NC(=S)NCc1ccccc1)CCCC2
Second: C=C(C)CNC(=S)Nc1nc2c(cc1C(=O)OCC)CCCC2
The activity change, less the hit threshold of the first is lower: -13.9% for the first, -9.5% for the second.

Going from CCc1cccc2c1NC(=O)C2(O)CC(=O)c1cccs1 (stereo unspecified) to Cc1ccc(N=C2NC(=O)/C(=C/c3cccs3)S2)cc1C, the activity change, less the hit threshold rises from -20.9% to -6.4%.

Going from O=C(CCc1ccccc1)NC(=S)Nc1cc(C(F)(F)F)ccc1N1CCOCC1 to S=C(NCCc1ccccc1)NCCN1CCOCC1, the activity change, less the hit threshold rises from -30.4% to -16.4%.

Going from CCc1nccn1S(=O)(=O)c1ccc2ccc(C)cc2c1 to CC1=CC(=O)C(C(C)C)=CC1=NC(=O)c1ccc(C)cc1, the activity change, less the hit threshold falls from -8.3% to -15.5%.

Going from CC(OC(=O)c1cc2c(s1)CCCCC2)C(=O)NC(N)=O (stereo unspecified) to O=C(c1cc2c(s1)-c1ccccc1OC2)N1CCCC1, the activity change, less the hit threshold rises from -23.7% to -12.6%.

Going from CCOc1ccc(-n2cnc3sc(C)c(C)c3c2=O)cc1 to CCOc1ccc(-n2c(C)c(C(C)=O)c3cc(O)ccc32)cc1, the activity change, less the hit threshold rises from -26.5% to -2.3%.

First: Cc1sc2ncnc(SCC(=O)NC(=O)c3cccn3C)c2c1C
Second: C=CCn1c(SCC(=O)Nc2cccc(C)c2)nnc1-c1cnccn1
The activity change, less the hit threshold of the first is higher: -2.4% for the first, -26.8% for the second.

Compared with O=C(Nc1cccnc1)c1ccc(COc2ccccc2Br)o1, COc1ccc(CCNC(=O)c2cc3ccccc3oc2=O)cc1 is lower in activity change, less the hit threshold: -13.5% for the first, -29% for the second.

Compared with C=CCOc1ccccc1/C=c1\sc2nc(=O)c(C)nn2c1=O, C=CCn1c(=S)[nH]c2cc(-c3ccccc3)sc2c1=O is higher in activity change, less the hit threshold: -17.3% for the first, -4.4% for the second.

Going from O=C(NC(=S)NCCc1ccc(Cl)cc1)c1ccco1 to CC(NC(=O)CCNC(=O)c1ccco1)c1ccc(F)cc1 (stereo unspecified), the activity change, less the hit threshold falls from -7.7% to -12.9%.

First: Cc1ccc(/C=N/Nc2ccc(C(=O)O)cc2)o1
Second: Cc1ccc(/C=N/NC(=O)c2cc(C)oc2C)o1
The activity change, less the hit threshold of the first is higher: -9.1% for the first, -17.8% for the second.

Compared with O=C(OCc1ccccc1)/C(=C/c1cccc([N+](=O)[O-])c1)NC(=O)c1ccco1, COc1ccc(CN(C)C(=O)c2cccc(NS(=O)(=O)c3ccccc3)c2)cc1F is higher in activity change, less the hit threshold: -19.1% for the first, -13.5% for the second.

Going from O=C1NC(=S)/C(=C\c2ccc(-c3ccccc3Cl)o2)S1 to CCN1C(=O)/C(=C\c2ccc(-c3cccc(C(=O)OC)c3)o2)SC1=Nc1ccc(C(=O)O)cc1, the activity change, less the hit threshold falls from -18.7% to -22.8%.

First: COc1ccc2nc(N3CCCCC3)c(/C=C3\SC(=S)NC3=O)cc2c1
Second: Brc1ccc(-c2csc(N3CCCCCC3)n2)cc1
The activity change, less the hit threshold of the first is lower: -17.9% for the first, -13.8% for the second.

Compared with S=c1[nH]c(-c2ccccc2)cn1/N=C/c1cccc2ccccc12, Cn1c(=O)c(Sc2ccccc2)c(O)c2ccccc21 is lower in activity change, less the hit threshold: -7.9% for the first, -8.1% for the second.

Going from CCCOC(=O)CN1C(=O)c2ccc(C(=O)OCCC)cc2C1=O to Cn1c(CNC(=O)CNC(=O)c2ccc(F)cc2)cc(=O)n(C)c1=O, the activity change, less the hit threshold rises from -12.2% to -10.8%.

First: O=c1oc2cc(OCCO)ccc2c2c1CCCC2
Second: Cc1ccsc1/C=C1/SC(=O)N(CC(=O)N2CCCC2)C1=O
The activity change, less the hit threshold of the first is higher: -17.1% for the first, -18.9% for the second.

Going from Cc1ccc2nc(-c3ccncc3)cc(C(=O)Nc3ccc4c(c3)OCCO4)c2c1 to Cc1nn(C)cc1C(=O)Nc1ccc2c(c1)OCCO2, the activity change, less the hit threshold falls from -19.5% to -19.7%.

Compared with CS(=O)(=O)N1CCC(C(=O)Nc2c(F)cccc2F)CC1, O=C(NCc1ccco1)C1CCN(C(=O)Cc2ccccc2)CC1 is lower in activity change, less the hit threshold: -11.1% for the first, -17.3% for the second.

First: COc1ccc(Cl)cc1C(=O)NNC(=S)NC(=O)/C=C/c1ccco1
Second: O=C(COc1ccc(Cl)cc1Cl)NC(=S)Nc1ccccc1C(=O)O
The activity change, less the hit threshold of the first is lower: -17% for the first, -12.7% for the second.

Going from CN1CCN(c2nnc(-c3cccs3)c3ccccc23)CC1 to NC(=O)CSc1nc2ccccc2c(=O)n1CCc1ccccc1, the activity change, less the hit threshold rises from -26.6% to -15.2%.

Going from COC(=O)c1sccc1NC(=S)N1CC(C)CC(C)C1 (stereo unspecified) to COc1cc(C(=S)N2CCOCC2)ccc1OC(=O)c1ccc([N+](=O)[O-])cc1[N+](=O)[O-], the activity change, less the hit threshold falls from -25% to -27.5%.

First: CN(C)c1ccc(N=Nc2ccc(C(=O)O)cc2)cc1
Second: Cc1[nH]n(-c2ccccc2)c(=O)c1N=Nc1ccc(C(N)=O)cc1
The activity change, less the hit threshold of the first is higher: -18.5% for the first, -25.6% for the second.

Compared with O=C(COC(=O)c1cccs1)NCCN1C(=O)CSC1=O, Cc1cc(C(=O)NCCN2C(=O)S/C(=C\c3cccs3)C2=O)ccc1[N+](=O)[O-] is higher in activity change, less the hit threshold: -22% for the first, -16.8% for the second.

First: S=c1[nH]c2ccccc2n2cccc12
Second: CCSC(=S)c1c(C)[nH]n(-c2ccccc2)c1=O
The activity change, less the hit threshold of the first is lower: -14.5% for the first, -4.2% for the second.

Going from CC(=O)c1ccc(S(=O)(=O)NCc2ccc(C(=O)N(C)CC(=O)Nc3cccc(F)c3)cc2)cc1 to CC(C)(C)NC(=O)CN(C(=O)CS(=O)CC(=O)Nc1ccc(F)cc1)c1cccc(F)c1 (stereo unspecified), the activity change, less the hit threshold falls from -9.1% to -11.2%.

Going from CCC1(C)CC2(CCCN(CCC(=O)c3ccccc3)C2)CCO1 (stereo unspecified) to Cn1c(=O)c2c(ncn2CC(=O)OCc2ccccc2)n(C)c1=O, the activity change, less the hit threshold rises from -25% to -14.2%.

Going from O=C(CCSCCc1ccccn1)Nc1cccc([N+](=O)[O-])c1 to C/C(=N\NC(=O)c1cc2ccccc2cc1O)c1ccccn1, the activity change, less the hit threshold rises from -11.2% to -9.4%.

Compared with CCCCN(C(=O)CNC(=O)c1cccs1)C(C(=O)NC1CCCC1)c1ccncc1 (stereo unspecified), CCCCN(C(=O)CC1CCCC1)c1c(N)n(CC(C)C)c(=O)[nH]c1=O is lower in activity change, less the hit threshold: -7.8% for the first, -9.9% for the second.

Compared with Nc1nonc1-n1nnc(C(=O)N/N=C/c2ccccn2)c1-c1ccccc1, O=C(N/N=C/c1ccc(Sc2ccccn2)o1)c1cc2ccccc2cc1O is higher in activity change, less the hit threshold: -18.1% for the first, -4.5% for the second.

First: COc1ccc(C2N=C(c3ccccc3)C(C)(C)N2O)cc1 (stereo unspecified)
Second: CSc1ccccc1C(=O)NCc1ccc(C)cc1
The activity change, less the hit threshold of the first is lower: -18.6% for the first, -15.6% for the second.

Going from Cc1cc(Cl)ccc1OC(C)C(=O)NCCc1ccc2c(c1)OCCO2 (stereo unspecified) to Cc1ccc(CCNC(=O)c2cccc(NC3=NC4CS(=O)(=O)CC4S3)c2)cc1 (stereo unspecified), the activity change, less the hit threshold rises from -30.8% to -10.3%.

Going from C/C(=N\NC(=S)Nc1cccc(C)c1)c1ccco1 to C/C(=N\NC(=S)Nc1c(C)cccc1C)c1cc2ccccc2o1, the activity change, less the hit threshold falls from -13.9% to -16.4%.

First: C/C(=N\NC(=O)CSc1nc2ccccc2o1)c1ccc(O)cc1
Second: Nn1c(SCC(=O)Nc2ccc(OC(F)F)cc2)nnc1-c1ccco1
The activity change, less the hit threshold of the first is lower: -16.2% for the first, -14.7% for the second.

Going from Cc1nc(-c2cc(C#N)c(Sc3ccc(Cl)cc3Cl)nc2C)cs1 to Cc1ccc(Nc2nc(-c3ccncc3)cs2)cc1, the activity change, less the hit threshold falls from -16.9% to -17.9%.

Going from C/C(=N/NC(=O)c1sc(NS(=O)(=O)c2ccccc2)nc1C)c1sc(N)nc1C to Cc1cc(C)c(-c2c(O)c3c(n(C)c2=O)CC(C)(C)CC3=O)c(C)c1, the activity change, less the hit threshold falls from -11.4% to -18.3%.

C=CCNC(=S)Nc1nc2c(cc1C(=O)OCC)CCCC2 was tested, and the activity change, less the hit threshold was 1.1% (active).
CCNC(=S)Nc1nc2c(cc1C(=O)OCC)CCCC2 was tested, and the activity change, less the hit threshold was 6.4% (active).
With NC(=O)C1CCN(C(=O)c2cc3c(s2)CCCC3)CC1 the activity change, less the hit threshold was 12% (active).
Cc1sc2ncnc(SCC(=O)c3ccc(O)cc3O)c2c1C was tested, and the activity change, less the hit threshold was 2.9% (active).
With O=C(NC(=S)NCCC1=CCCCC1)c1ccco1 the activity change, less the hit threshold was 42.7% (active).
With O=C(NC(=S)NCCC1=CCCCC1)c1ccc(Br)o1 the activity change, less the hit threshold was 3.5% (active).
O=C1NC(=S)S/C1=C\c1ccc2ccccc2c1 was tested, and the activity change, less the hit threshold was 53.3% (active).
CC1CCc2c(sc3[nH]c(=S)n(C)c(=O)c23)C1 (stereo unspecified) was tested, and the activity change, less the hit threshold was 72.5% (active).
For Cn1c(=S)[nH]c2sc3c(c2c1=O)CCC(C(C)(C)C)C3 (stereo unspecified), the activity change, less the hit threshold was 70.3% (active).
With Cc1occc1C(=O)NNC(=S)NC(=O)COc1ccc(Cl)cc1Cl the activity change, less the hit threshold was 64.9% (active).
For O=c1ccc(N=Nc2ccccc2)ccc1O, the activity change, less the hit threshold was 87.6% (active).
CCc1ccc(C(C)NC(=O)c2ccc(F)cc2)cc1 (stereo unspecified) was tested, and the activity change, less the hit threshold was 21.6% (active).
CC(NC(=O)c1ccc(F)cc1)c1ccc2c(c1)CCCC2 (stereo unspecified) was tested, and the activity change, less the hit threshold was 26.1% (active).
With CC(NC(=O)c1ccc(Br)cc1)c1ccc2c(c1)CCCC2 (stereo unspecified) the activity change, less the hit threshold was 33.3% (active).
For C=CCn1c(=S)[nH]c2scc(-c3cccs3)c2c1=O, the activity change, less the hit threshold was 93.7% (active).
For C=CCn1c(SCC(N)=O)nc2scc(-c3ccc(C)o3)c2c1=O, the activity change, less the hit threshold was 1.7% (active).
In the case of C=CCn1c(=S)[nH]c2scc(-c3ccc(C)o3)c2c1=O, the activity change, less the hit threshold is reported as 80.3% (active).
With CCCSC(=S)c1c(C)[nH]n(-c2ccccc2)c1=O the activity change, less the hit threshold was 49.7% (active).
In the case of Cc1ccc(CN2CCN(CC(=O)NC(C)c3ccc4c(c3)OCCO4)C2=O)cc1 (stereo unspecified), the activity change, less the hit threshold is reported as 16.9% (active).
C/C(=N\NC(=O)c1cc2ccccc2cc1O)c1cc2ccccc2o1 was tested, and the activity change, less the hit threshold was 82% (active).
C/C(=N/NC(=O)c1cc2ccccc2cc1O)c1ccco1 was tested, and the activity change, less the hit threshold was 72.8% (active).
In the case of Cc1ccc(/C=N/NC(=O)c2cc3ccccc3cc2O)o1, the activity change, less the hit threshold is reported as 77.9% (active).
With C/C(=N\NC(=O)c1ccoc1C)c1cccc2ccccc12 the activity change, less the hit threshold was 55% (active).
With C/C(=N\NC(=O)c1cc2ccccc2cc1O)c1ccc(C)o1 the activity change, less the hit threshold was 30.2% (active).
For Cc1ccc(C(=O)Sc2cccccc2=O)cc1, the activity change, less the hit threshold was 78.4% (active).
